Screening results as filed in PubChem.
Only some compounds are listed: those with a hit (about 6% of all), similar ones and a draw of the others.
DRD3 agonist – D3 dopamine receptor (human) agonism | D3R DiscoveRx beta-arrestin cells, luminescence, 90 min | max activation, % | 0.58% of 410,000 active; in the data active = max activation above about 30%; note: 0% is about no effect
Target sequence (P35462 whole entry, looked up): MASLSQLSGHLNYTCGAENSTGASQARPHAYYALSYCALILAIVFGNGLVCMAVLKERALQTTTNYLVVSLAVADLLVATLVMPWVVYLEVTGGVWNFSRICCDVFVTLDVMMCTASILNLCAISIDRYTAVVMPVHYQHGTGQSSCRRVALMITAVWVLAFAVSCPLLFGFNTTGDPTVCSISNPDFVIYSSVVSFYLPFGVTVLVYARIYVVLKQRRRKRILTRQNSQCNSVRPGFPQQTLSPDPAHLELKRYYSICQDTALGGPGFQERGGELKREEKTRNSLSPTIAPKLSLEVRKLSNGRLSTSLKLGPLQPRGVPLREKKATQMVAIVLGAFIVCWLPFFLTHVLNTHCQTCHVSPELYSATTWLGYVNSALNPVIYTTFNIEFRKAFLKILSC
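Agonist-mode cell screen: cells plated at 1500/well and incubated overnight at 37 °C, then exposed to library compounds for 90 min at 37 °C. Detection reagent was added for 30–60 min at room temperature, and luminescence was read.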
D1 agonist – human D1 receptor agonism. P21728. HEK293 T-REx D1 cells, calcium flux, agonist mode. activation, % at 2 µM. 1% of 360,000 active. AID 504660; in the data active = activation above about 30%; note: 0% is about no effect
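Agonism was scored from calcium flux recorded over 180 s (1 read/s) after pintool compound addition, following a 10-cycle baseline. Cells were inducible force-coupled HEK293 TREx D1, plated overnight at 30 C and loaded with no-wash calcium dye.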
D1 PAM – human D1 dopamine receptor positive modulation | P21728 | HEK293 TREx D1 cells, calcium flux, dopamine EC20 potentiation | potentiation, % at 10 µM | 0.036% of 360,000 active; in the data active = potentiation above about 30%; note: 0% is about no effect
D3 antag – antagonists of human D3 dopamine receptor. P35462. D3R cells, DiscoveRx beta-arrestin luminescence, antagonist mode; hits give low values. max response, negative = inhibition, %. 2.5% of 360,000 active. AID 652054; in the data active = max response below about -50%; note: % is set by controls: 0 for no effect and ±100 for the full control effect
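Cells expressing the human receptor were seeded at 1500 cells/well, incubated overnight at 37 degrees C in 5% CO2, then exposed to library compounds with dopamine controls for 90 minutes at 37 degrees C before luminescent detection.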
D1 antagonist – human D1 dopamine receptor antagonism; HEK293 TREx D1 cells, calcium flux, dopamine EC80; hits give low values; activity change, negative = inhibition, % at 10 µM; P21728; AID 504652; 3.2% of 360,000 active; in the data active = activity change below about -30%; note: % is set by controls: 0 for no effect and ±100 for the full control effect
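Tetracycline-induced HEK293 Trex D1 cells, force-coupled to calcium, dye-loaded; compounds added and read 180 s, then EC80 dopamine added and calcium flux tracked kinetically another 180 s.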
An asterisk follows results filed as active; ? = inconclusive; . = no result shown; ! = not confirmed by another sample.

SMILES	DRD3 agonist	D1 agonist	D1 PAM	D3 antag	D1 antagonist
Cc1ccc(-c2csc3nc[nH]c(=S)c23)cc1	0.4	2.4	-1.1	-20.7	-7.6
Cc1ccc2c(C)ccc(O)c2n1	-7.5	-0.5	2.0	-78.6*	1.2
Cc1ccccc1NC(=O)C1CCCN(C(=O)Nc2ccc(F)cc2)C1 (stereo not drawn)	7.7	0.3	-9.8	9.4	11.8
Cc1[nH][nH]c(=O)c1C(c1c(C)[nH][nH]c1=O)c1cn(Cc2ccc(F)cc2)c2ccccc12	-23.7	-1.2	-1.2	?	-31.8*
CN(CCOCCOc1ccc(Cl)cc1Br)Cc1ccccc1	-17.6	6.9	-17.6	-63.9*	7.6
COc1cccc(C(=O)NCC(c2ccc(N(C)C)cc2)N2CCc3ccccc32)c1 (stereo not drawn)	-4.0	1.9	-0.3	.	-3.6
Cc1ccc(CCNc2ncnc3onc(C)c23)cc1	6.4	22.4	-8.5	.	-36.2*
COc1ccc2c(c1)c1c(c(=O)n(Cc3ccccc3)c(=O)n1CC(=O)Nc1ccc(C)cc1C)n2C	0.9	-1.0	-1.4	.	-65.3*
O=C(Oc1c(CN2CCOCC2)cc(Cl)c2cccnc12)c1ccccc1Cl	-18.1	-3.0	-2.2	-65.1*	14.6
COc1ccc(C2C=C(c3ccccc3)Nc3nc(CCCO)nn32)cc1 (stereo not drawn)	2.9	2.4	-1.9	16.6	-10.1
O=[N+]([O-])c1ccc(NC(=S)N2CCN(c3ccccc3)CC2)cc1	-12.0	9.3	-9.6	12.0	-40.4*
O=C(O)CN1C(=O)/C(=C\c2cccc(OCc3ccccc3)c2)SC1=S	0.2	2.4	-10.9	-4.7	-1.6
COc1ccccc1-c1nc2ccccc2nc1-c1ccccc1OC	-1.1	1.1	-13.7	7.5	3.2
CC(=O)Nc1ccc(-c2ccnc3c2CC(C(=O)Nc2ccc(Cl)c(C(F)(F)F)c2)O3)cc1 (stereo not drawn)	-9.3	.	.	-66.4*	.
C[C@H]1CN([C@@H](C)CO)C(=O)c2cc(C3=CCCC3)cnc2O[C@@H]1CN(C)C(=O)c1ccncc1	-2.1	.	.	2.7	.
CCOC(=O)c1ccc(NC(=S)N2CCN(C)CC2)cc1	-7.4	7.0	-0.2	3.4	-5.7
COc1cc(NC(=O)c2cccnc2Sc2ccc(C)c(C)c2)cc(OC)c1OC	-2.4	1.3	7.2	2.1	4.4
CC1(C(=O)Nc2ccc3c(c2)OCCO3)CSCC(=O)N1Cc1ccco1 (stereo not drawn)	12.3	.	.	7.2	.
O=C(Cn1ncc2c(Cl)cccc21)NCc1cccc(F)c1	8.2	-0.2	-4.5	.	-81.4*
CCN1CCc2nc(N)oc2CC1	41.2*!	1.2	-1.4	-15.9	1.9
Cc1ccccc1C(=O)NCC(c1cccnc1)N1CCc2ccccc21 (stereo not drawn)	-5.7	2.3	3.0	.	2.8
Cc1cc(O)cc(O)c1C=NCc1ccco1	2.5	16.8	-4.5	7.9	-4.7
O=C1CCc2cc(S(=O)(=O)N3CCC(C(=O)Nc4nccs4)CC3)ccc2N1	0.0	3.5	-0.3	0.0	17.4
COc1ccccc1N(CC(=O)Nc1c(C)n(C)n(-c2ccccc2)c1=O)S(=O)(=O)c1ccc(C)cc1	16.1	0.9	-2.1	-3.3	1.1
CC1OC(OC2C(OC3C(O[C@H]4CC[C@]5(C)C6C=C[C@]78OC[C@@]9(CC[C@@H](C)[C@H](C)C97)[C@H](O)C[C@@]8(C)[C@]6(C)CC[C@H]5C4(C)C)OC(C)C(O)C3O)OC(CO)C(O)C2O)C(O)C(O)C1O (stereo partly drawn)	.	393.9*	16.4	.	34.6
SMILES	DRD3 agonist	D1 agonist	D1 PAM	D3 antag	D1 antagonist
Cc1ccn2c(CNCCn3cccn3)c(C(=O)N3CCCCCC3)nc2c1	-8.2	1.4	2.6	-17.3	-0.8
O=S(=O)(Nc1ccc(-n2cccc2)cc1)c1ccc(Cl)c(Cl)c1	-0.2	1.2	-8.5	2.0	-5.0
COc1cc(C2NC(=O)c3c(sc4c3CCN(C)C4)N2)ccc1OC(=O)c1ccccc1 (stereo not drawn)	-20.4	38.3*	4.2	.	1.2
COc1ccccc1CNC(=O)C1CCC(CNS(=O)(=O)c2ccc3c(c2)CCCC(=O)N3)CC1 (stereo not drawn)	9.2	3.4	-3.0	.	-27.1
Cc1ccc(-n2ncc3c(NCC(C)C)ncnc32)c(C)c1	-16.9	-1.5	-1.1	.	-32.0*
COc1ccc(C(=O)NNC(=O)CN2CCC(n3nnc4cc(C(F)(F)F)ccc43)CC2)cc1	10.7	26.9	-2.4	9.9	-18.1
CNC(=S)SCCOc1ccccc1	6.2	3.9	-1.9	-13.0	-20.1
Cc1ccc2c(c1)c1c(c(=O)n(-c3cccc(Cl)c3)c(=O)n1CC(=O)c1ccc(Cl)cc1)n2C	13.2	6.7	0.1	.	-0.8
Cc1ccc(S(=O)(=O)NC2(C(F)(F)F)C(=O)Nc3c2c(=O)n(C)c(=O)n3C)cc1 (stereo not drawn)	-11.7	2.6	0.1	-20.0	-15.5
COc1cc(/C=C2\SC(=O)N(c3ccc(Cl)cc3)C2=O)cc([N+](=O)[O-])c1O	-21.8	1.1	-1.9	-69.9*	1.8
CCc1ccc(OCC(=O)Nc2ccncc2)cc1	3.1	15.1	-3.4	44.4	-11.8
Nn1c(SCC(=O)Nc2ccc(F)c(F)c2)nnc1C1CCCCC1	-6.1	3.5	-5.5	-5.2	-52.6*
Cc1ccc(N(CC(O)CN2CCCCC2)S(=O)(=O)c2ccc(C)cc2)cc1 (stereo not drawn)	-18.3	0.1	5.0	-51.6*	8.4
Cc1cc(NC(=O)c2ccc3c(c2)N(Cc2cccc(Cl)c2)C(=O)c2ccccc2S3(=O)=O)ccc1Br	-5.0	10.0	-1.9	.	9.3
O=C(Cc1ccc(-c2ccccc2)cc1)Nc1ccccc1	-1.6	33.4*	3.5	-7.1	-12.2
COc1cc(NC(=O)CSc2ccc3c(c2)OCCO3)cc(OC)c1OC	10.8	15.3	-2.3	55.8	-35.9*
CCN(CC)CCCNC(=O)Cn1ncn2cccc2c1=O	-8.3	0.7	-0.3	-73.2*	4.9
Cc1ccc(NC(=O)C2CCCN2S(=O)(=O)c2ccc3nc(-c4ccccc4)[nH]c3c2)cc1F (stereo not drawn)	1.5	12.8	-6.5	.	-16.1
CC(C)N(C(=O)CSc1ccc(S(=O)(=O)N2CCCCC2)cn1)c1ccccc1	-9.0	2.2	-4.5	-3.2	-37.3*
C/C(=N\NC(=O)Cc1ccc(Cl)cc1)c1ccc(F)cc1	-3.0	5.2	-0.1	-1.3	-17.2
COc1ccc(C(CNC(=O)C(C)(C)Oc2ccc(Cl)cc2)N2CCOCC2)cc1 (stereo not drawn)	-27.8	.	.	-74.9*	.
CCOC(=O)CCC(NC(=O)c1cncc(O)c1)C(=O)OCC (stereo not drawn)	-1.0	4.0	0.9	-64.5*	16.2
CC(C)(C)OC(=O)Nc1ccccc1-n1nnnc1C(C(=O)c1ccc(F)cc1)N1CCN(c2ccccn2)CC1 (stereo not drawn)	1.5	.	.	-10.8	.
COc1ccc(CNC(=O)CCCc2nnc3n(C(C)C)c(=O)c4sccc4n23)cc1	13.3	1.8	-5.1	.	-15.8
O=c1c2ccccc2sn1-c1cc(S(=O)(=O)N2CCOCC2)ccc1N1CCCC1	-30.7	89.5*	-0.2	-22.9	4.1
CCc1cccc(OCCCCNCCOC)c1	-13.1	6.1	0.8	-67.3*	11.3
COc1ccc(NC(=S)N(CCC(C)C)C2CCN(C(C)=O)CC2)cc1	-0.9	3.6	-7.0	2.6	-16.1
